What is called inhibition is the share of the control response that was lost under treatment.

The whole screen tested about 1,400 compounds, of which about 560 (40%) were called active. The set was probably picked from earlier hits. This is one part of the list. A number with no mark means an inactive call.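 Rule for the calls: active = mean inhibition over duplicate tests at 10 µM above 50%; inactive = the rest.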

The text below walks through data of PubChem BioAssay AID488857 (Sanford-Burnham Center for Chemical Genomics, 2010).

A short description of the test: ASC/caspase-1 reporter retest in S. cerevisiae at one dose, specificity check for NALP1 project (AID 488857). The settings on record: S. cerevisiae ASC/Caspase-1, beta-galactosidase luminescence, 24 h; at 10 µM; active compounds read high.
Turning to `CC(C)(C)C1=CC(=O)C(=O)C(C(C)(C)C)=C1`, the inhibition is 12.5%.

For the molecule `Cc1ccc(NCC(=O)Nc2c(C)n(C)n(-c3ccccc3)c2=O)cc1S(=O)(=O)N(C)C`, the inhibition was 10.7%.

For the molecule `CC[N+]1(CC)CC2=Cc3c(ccc4ccccc34)CC2C1` (centres undefined), the inhibition is 35.5%.

With `O=C(c1ccccc1)c1c2c(cc3sc4ccccc4[n+]13)-c1cccc3cccc-2c13`, the inhibition was 46.8%.

Regarding `N=c1n(CC(=O)c2ccc([N+](=O)[O-])cc2)c2ccccc2n1Cc1ccccc1Cl`, the inhibition is 28.8%.

For `COc1ccccc1-c1nnc2sc(COc3ccc(Cl)cc3)nn12`, the inhibition is 56.9% (active).

Take `O=C(Nc1nccs1)c1sc2ccccc2c1Cl`: the inhibition was 80.7% (active).

`COc1cc2c(cc1NC(=S)Nc1ccccc1C)oc1ccccc12`: the inhibition is 45.5%.

On to `CCn1c(C(=O)N2CCc3ccccc3C2)cc2oc3ccccc3c21`, for which the inhibition is 44.5%.

With `CCCCCCCCCCCCCCCC[n+]1ccc(C(N)=O)cc1`, the inhibition is 80.4% (active).

As for `Cc1oc(-c2ccccc2Cl)nc1CSc1nc2c(c(=O)[nH]1)CCC2`, the inhibition is 21.4%.

As for `COc1cc(/C=C/C(=O)Nc2ccc(C)cc2)cc(OC)c1OC`, the inhibition is 46.8%.

Turning to `O=C(CN1CCSC1=NCc1ccccc1)c1ccc(Cl)c(Cl)c1`, the inhibition is 61% (active).

Regarding `CC(=O)c1ccc(NC(=O)Nc2ccc(Cl)cc2)cc1`, the inhibition was 44.4%.

As for `CCCc1[nH]n(-c2nc3ccccc3s2)c(=O)c1C=NCC(C)C`, the inhibition is 78% (active).

As to `COc1ccc(CCNCc2ccc(OCc3ccccc3)cc2)cc1`, the inhibition is 80.8% (active).

For the molecule `COc1ccc(OC)c(/C=c2\sc3nc(-c4cccs4)nn3c2=O)c1`, the inhibition was 23.2%.

Regarding `O=C(C(Cc1ccccc1)n1cccc1)N1CCN(c2ccccc2)CC1` (centres undefined), the inhibition was 49.2%.

Consider `O=S(=O)(/N=C/c1c(O)ccc2ccccc12)c1cccs1`, for which the inhibition was 20.6%.

As to `O=C(OCCN1CCCCC1)c1cc2ccccc2o1`, the inhibition was 18.4%.

Consider `O=P(CCCCCCCCCP(=O)(c1ccccc1)c1ccccc1)(c1ccccc1)c1ccccc1`, for which the inhibition is 47.2%.

As for `CCNc1ccc(Br)cc(C(=O)/C=C/c2c(Cl)cccc2Cl)c1=O`, the inhibition was 42.6%.

For the molecule `Cc1ccc(S(=O)(=O)N(C)C)cc1NC(=O)Nc1ccccc1F`, the inhibition is 24.1%.

For the molecule `COC(=O)c1c(NC(=O)C2CCCO2)sc2c1CCC2` (centres undefined), the inhibition is 58% (active).

As for `Cc1ccc(/C=N/NC(=O)c2ccc3nc[nH]c3c2)o1`, the inhibition was 47.4%.

In the case of `COc1cc(OC)nc(-n2ncc(Br)c(Br)c2=O)n1`, the inhibition is 51.4% (active).

Take `CCN1CCN(c2cc(C(C)C)nc3c(-c4ccccc4)c(C)nn23)CC1`: the inhibition was 52.5% (active).

As to `O=C1C2C(C(=O)N1/N=C/c1ccc([N+](=O)[O-])o1)C1C=CC2C12CC2` (centres undefined), the inhibition was 38.2%.

Consider `C=C(C)C(=O)Nc1cccc(C(C)=O)c1`, for which the inhibition was 38.2%.

For `Cc1cc(Br)ccc1OCCn1ccnc1`, the inhibition was 59.4% (active).

For the molecule `Fc1ccc(NC(=S)N2CCSC2c2cccs2)cc1` (centres undefined), the inhibition was 25.8%.

In the case of `CCOC(=O)c1c(C(F)(F)C(F)(F)C(F)(F)C(F)(F)F)n[nH]c1C`, the inhibition was 25.5%.

Take `COC(=O)c1ccccc1NC(=O)C1CCCN(S(=O)(=O)c2ccc(OC)cc2)C1` (centres undefined): the inhibition was 76.4% (active).

As to `COc1ccc(C2SCC(=O)N2CCCN(C)C)cc1` (centres undefined), the inhibition was 39.6%.

Take `CCCOc1ccc(C(=O)NC(C)C(=O)O)cc1` (centres undefined): the inhibition was 40.4%.

Consider `CC(C)(C)n1nc(-c2ccc(F)cc2)c2c(N)ncnc21`, for which the inhibition was 97.5% (active).

As to `COCCn1c(SCC(=O)NC(=O)NC(C)(C)C)nc2ccccc21`, the inhibition is 40.6%.

`CCOc1ccc(N=c2oc3cc(O)ccc3cc2C(=O)NCC2CCCO2)cc1` (centres undefined): the inhibition was 33%.

In the case of `COc1ccc(/C=C(/C(=O)c2cccs2)N2C=CC=CC2=C(C#N)C#N)cc1`, the inhibition is 51.5% (active).

Regarding `CCCCCCCCCCCCCCCCn1cc[n+](CC(C)=O)c1`, the inhibition is 80.2% (active).

For `COc1ccccc1C(C[N+](=O)[O-])c1c(N)n(C)c(=O)n(C)c1=O` (centres undefined), the inhibition is 99.8% (active).

As to `O=C(O)c1ccccc1SC1CC(=O)N(c2ccccc2)C1=O` (centres undefined), the inhibition was 34.5%.

`CCOC(=O)c1c(O)c2cc(Cl)ccc2n(CC)c1=O`: the inhibition is 40.3%.

As for `COc1cccc(C2c3c(-c4ccccc4O)n[nH]c3C(=O)N2Cc2ccco2)c1` (centres undefined), the inhibition is 47.1%.

Take `CCCCCCCCNC(C)C(O)c1ccc(SC(C)C)cc1` (centres undefined): the inhibition was 38.9%.

Consider `CCN1c2ccccc2-c2nc3ccccc3n2C1c1cccs1` (centres undefined), for which the inhibition was 63.7% (active).

Regarding `COC(=O)c1ccc(Cn2cnc3c(cnn3-c3ccc(Cl)cc3)c2=O)o1`, the inhibition was 35.1%.

Regarding `FC(F)Oc1ccc(/C=N/c2c(-c3ccc(OC(F)F)cc3)nc3n2CCS3)cc1`, the inhibition is 47.1%.

For the molecule `CN1CCc2cccc3c2[C@@H]1Cc1ccc(O)c(O)c1-3`, the inhibition is 67% (active).

`O=C(Nc1ccc(Nc2ccccc2)cc1)C(Cl)Cl`: the inhibition was 76.3% (active).

In the case of `CCCNC(=O)c1nnsc1S(=O)(=O)c1ccc(Cl)cc1`, the inhibition is 91% (active).

In the case of `C=CCc1cc(Cl)ccc1OCCNCCCOC`, the inhibition was 48.5%.

For the molecule `O=C(CSCc1ccc(F)cc1)NCc1ccco1`, the inhibition is 47.5%.

Turning to `CNC(=S)N/N=C/c1cc(Br)cc(Br)c1O`, the inhibition was 85.5% (active).

As for `Cc1cc(N2C(=O)C=CC2=O)c([N+](=O)[O-])cc1C`, the inhibition was 3%.

`O=C(CSc1nnnn1C1CCCCC1)N1c2ccccc2Sc2ccccc21`: the inhibition is 39.5%.

For the molecule `CC(=O)n1cc(-c2ccncc2)c2ccccc21`, the inhibition was 52.4% (active).

In the case of `Cc1cc(N2CCOCC2)ccc1/C=C\[N+](=O)[O-]`, the inhibition is 56.6% (active).

Take `COc1ccc(OCCCC(=O)NCCc2ccccc2)cc1`: the inhibition is 51.9% (active).

On to `CCCCCCCCCCCCCCCC[n+]1cccc(C(=O)N(CC)CC)c1`, for which the inhibition was 93.2% (active).

With `CC(C)c1ccc(CN2CCN(C(=O)CCl)CC2)cc1`, the inhibition is 35.6%.

`C/C(=N/NC(=O)c1nnn(-c2nonc2N)c1COc1ccccc1)c1ccc(O)cc1`: the inhibition was 27.6%.

In the case of `C(=C\c1nc(N2CCCCCC2)c2ccccc2n1)/c1ccccc1`, the inhibition is 85.2% (active).

Turning to `COc1cccc(NC(=O)Cn2cnc3sc(C)c(S(=O)(=O)N4CCCCC4)c3c2=O)c1`, the inhibition is 30.9%.

As to `COc1ccc(NC(=O)c2ccc(C)cc2)c(OC)c1`, the inhibition is 36.7%.

For the molecule `c1ccc2sc(Sc3ncnc4sccc34)nc2c1`, the inhibition is 44.6%.

With `CCOc1ccc(NC2=C(OC)C(=O)c3ccccc3C2=O)cc1`, the inhibition is 44.1%.

Take `COc1cccc(/C=N/NC(=O)CCc2c(C)n[nH]c2C)c1`: the inhibition was 30.6%.

Regarding `CCCN(Cc1nc(-c2ccc(Cl)cc2)no1)CC1CCCO1` (centres undefined), the inhibition is 54.2% (active).

As for `C/C(=N/Nc1ccc([N+](=O)[O-])cc1)c1ccc(C)cc1C`, the inhibition was 50.2% (active).

Take `COc1ccc(CNc2nc(C)c([N+](=O)[O-])c(C)c2C#N)cc1`: the inhibition was 45.5%.

On to `Cc1ccc(S(=O)(=O)NCc2ccc(C(=O)NCCCN3CCC(Cc4ccccc4)CC3)cc2)cc1`, for which the inhibition was 20.4%.

Take `CCc1cccc2c(C(=O)COC(=O)c3ccccc3)c[nH]c12`: the inhibition is 43.6%.

Regarding `C=CCc1cccc(/C=N/c2nc3ccccc3n2CC)c1O`, the inhibition was 31.1%.

In the case of `CNC(=O)c1nnsc1S(=O)(=O)c1ccc(Cl)cc1`, the inhibition was 73% (active).

Turning to `O=c1oc2ccccc2nc1/C=C(O)/C=C/c1ccc(F)cc1`, the inhibition is 47.2%.

With `CN(C=[N+](C)C)c1cccc2c1C(=O)c1ccccc1C2=O`, the inhibition was 42.7%.

On to `COc1ccc(-c2nc(CCNC(=O)c3cccs3)cs2)cc1`, for which the inhibition is 54.7% (active).

`Cc1[nH][nH]c(=O)c1C(c1c(C)[nH][nH]c1=O)c1cn(Cc2ccc(Cl)c(Cl)c2)c2ccccc12`: the inhibition is 61.2% (active).

As for `CN(C)c1nc(N)nc(CSc2nnnn2-c2ccc(C(=O)O)cc2)n1`, the inhibition is 18.2%.

`CSc1ccc(S(=O)(=O)NCc2ccc(C)cc2)cc1`: the inhibition is 56% (active).

`O=C(Nc1cccc(N=Cc2cc(Br)cc(Br)c2O)c1)c1ccco1`: the inhibition is 57% (active).

`O=[N+]([O-])c1ccc(NC(=S)NCCc2ccc(F)cc2)cc1`: the inhibition is 96.3% (active).

On to `Cc1cc2ncn(/N=C/c3ccc([N+](=O)[O-])s3)c2cc1C`, for which the inhibition was 67.8% (active).

Turning to `CN1CCN(C(=S)Nc2ccc(Cl)c(Cl)c2)CC1`, the inhibition is 31.7%.

As for `COC(=O)c1cc(OC)c(OC)cc1NC(=S)N1CCN(c2ccccc2)CC1`, the inhibition is 39.1%.

As to `Cc1cccc(C)c1C(OCCN(C)C)C1CCCCC1` (centres undefined), the inhibition is 35.5%.

With `Cc1ccc(-n2c(Cl)c(Cl)nc(Cl)c2=O)cc1`, the inhibition was 100% (active).

On to `CCOc1ccc(N2C(=O)CC(N)C2=O)cc1` (centres undefined), for which the inhibition was 70% (active).

Take `c1ccc(COc2ccc(OCCN3CCCCC3)cc2)cc1`: the inhibition was 39.1%.

`Clc1ccc(OCCCN2CCCC2)cc1Cl`: the inhibition was 40%.

As for `COc1ccc(-c2cc(-c3cc(OC)ccc3O)[nH]n2)cc1`, the inhibition is 57.5% (active).

As to `COC(=O)/C(=N/Nc1ccc(C)cc1)N1CCCc2ccccc21`, the inhibition was 40.6%.

Consider `Cc1cc(Nc2ccccc2)nc2cc(O)ccc12`, for which the inhibition is 99.1% (active).

As for `O=C1c2ccsc2SCCN1Cc1c(Cl)cccc1Cl`, the inhibition is 56.2% (active).

Take `O=C1S/C(=C\c2ccc(N3CCOCC3)o2)C(=O)N1c1ccccc1`: the inhibition was 56.8% (active).

Take `CCCc1[nH]nc2c1C(c1ccoc1)C(C#N)=C(N)O2` (centres undefined): the inhibition is 43.1%.

For `CCOC(=O)/C(=C/c1ccc(OC(=O)c2ccccc2)cc1)C(C)=O`, the inhibition was 59.9% (active).

For the molecule `CC(C)CCN(C(=O)Nc1ccccc1)C(C)c1cccs1` (centres undefined), the inhibition is 42.2%.

On to `Cc1ccccc1OCC(=O)Nc1sc2c(c1C#N)CCC2`, for which the inhibition is 35.5%.

Regarding `CN1CCN(S(=O)(=O)c2ccc(Br)c3nsnc23)CC1`, the inhibition was 45.2%.

For the molecule `C#C[C@]1(O)CC[C@H]2[C@@H]3CCc4cc(O)ccc4[C@H]3CC[C@@]21C`, the inhibition was 79.5% (active).

On to `CN1CCN(C(=O)CSc2nc3c(c(=O)n(C)c(=O)n3C)n2C)CC1`, for which the inhibition is 31.1%.

On to `Oc1ccc2ccccc2c1CN1CCN(c2ccccc2)CC1`, for which the inhibition is 45.1%.
